HIF-2a inh = HIF-2a reporter inhibitors, primary screen, luminescence, 786-0 RCC cells; 786-0 RCC cells HIF-2a reporter, luciferase luminescence, overnight; AID 624352, 2012; inhibition, % at 18.8 µM; actives 0.72% (n = 360,000);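 active = inhibition of the luminescence signal of 40% or more relative to plate controls, in a single-dose primary screen at 18.75 µM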
CF NFkB block = inhibitors of PAF-induced NF-kB signaling, primary screen, cell-based, GFP fluorescence, uHTS | AID 588850, 2011 | actives 0.86% (n = 360,000) | inhibition, % at 5 µM | KKLEB NF-kB-GFP reporter, GFP fluorescence overnight;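 active = at least 50% inhibition at 5 µM, scaled per plate between neutral and stimulator controls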;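 also: PAF is a Pseudomonas aeruginosa culture filtrate used as stimulus; plate controls were PAF-stimulated DMSO wells for no effect and unstimulated DMSO wells for full effect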
EBV LMP1 NFkB = EBV LMP1-driven NF-kappaB luciferase reporter inhibitors, primary screen, cell-based, luminescence, single point; LMP1-induced NF-kappaB luciferase reporter cells; inhibition, % at 12.5 µM; actives 0.69% (n = 350,000); AID 504558, 2011; in the data active = inhibition above about 41%; inconclusive = no clear call, values can overlap the other calls;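 also: 0% = neutral control wells and 100% = reference inhibitor control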
Peg3 promoter = Peg3 promoter-driven luciferase inhibitors, primary screen, cell-based, HeLa, luciferase luminescence. HeLa PEG-Prom luciferase reporter, overnight. inhibition, % at 20 µM. actives 1.7% (n = 360,000). AID 588405, 2011;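 active = inhibition of at least 50% at 20 µM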
Shn3 inh set2 = reduction of Shn3 3'UTR firefly luciferase signal, primary screen, Schnurri-3 inhibitor project, cell-based, Clone20 osteoblasts, set 2. actives 0.52% (n = 360,000). AID 588674, 2011. Clone20 osteoblast Shn3 3'UTR firefly luciferase, 24 h. inhibition, % at 12.5 µM;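 active = mean inhibition of at least 75% with every replicate also reaching 75%; inconclusive = mean inhibition at least 75% but some replicate below; inactive = mean inhibition below 75%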;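 also: 0% = median of neutral control wells and 100% = pilot-screen positive control compound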
KKLEB tox = cytotoxicity in KKLEB CF airway cells, primary screen, cytotoxicity control for CF NF-kB inhibitor project, cell-based, uHTS, fluorescence assay plates; actives 0.36% (n = 360,000); AID 602141, 2011; KKLEB CF airway cells viability, ATPlite luminescence, overnight; stronger effect = lower value; cells stimulated with P. aeruginosa culture filtrate; activity change (cytotoxicity), % at 5 µM;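 active = corrected activity change at or below -50% at 5 µM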
* = called active by the depositor; u = inconclusive; x = not tested or not shown. Only some compounds are listed: those with a hit (about 2.9% of all), similar ones and a draw of the others.

SMILES | HIF-2a inh | CF NFkB block | EBV LMP1 NFkB | Peg3 promoter | Shn3 inh set2 | KKLEB tox
O=C1CN(C(=O)COc2ccc(Cl)c(Cl)c2)c2ccccc2N1 | -25 | -22 | 11 | -19 | -7 | 6
Cc1cc2c(cc1C)N(Cc1ccc(Cl)cc1)C1=NCCCN12 | 20 | 5 | 2 | 57* | 46 | 3
COc1ccc(C[C@H]2CN3C(=NC[C@@H]3Cc3ccccc3)N2CCNC(=O)CCC2CCCCC2)cc1 | 5 | 21 | 0 | 99* | 84 | 2
CC(=O)c1c(C)[nH]c(C(=O)NNC(=O)COc2cc(C)cc(C)c2)c1C | 9 | -5 | -2 | 8 | 9 | 13
Cc1ccc(S(=O)(=O)NC2CCSC2=O)cc1C (centres undefined) | 15 | -12 | 69* | 0 | -5 | 16
CC(C)(C)OC(=O)NCCCCCNC(=O)c1nc[nH]c1C(=O)NCCCCCNC(=O)OC(C)(C)C | -1 | 19 | 15 | 64* | 44 | -25
O=C(/C=C/c1ccc2ccccc2n1)c1cc(Br)ccc1O | -170 | -2 | -47 | -134 | -52 | 15
N#Cc1ccc(Nc2nc(-c3ccc(O)cc3O)cs2)cc1C(F)(F)F | -59 | 6 | 6 | 103* | 12 | 10
CCOC(=O)c1ccccc1NC(=O)c1cn(-c2ccc(C)c(C)c2)c(=O)c2ccccc12 | 18 | 26 | 12 | 47 | 22 | -3
Cc1ccccc1CC(=O)NCc1cccnc1 | 1 | -20 | 67* | -12 | 11 | 5
COc1ccc(NC(=O)c2ccc(Br)o2)cc1 | -308 | -12 | -19 | -249 | -57 | -3
CCOC(=O)c1cccc(C(=O)Nc2nc3ccc(OC)cc3s2)n1 | -198 | -19 | 11 | -133 | -37 | -55*
CN(C)c1ccc(CCc2ccc(N)cc2)cc1 | 83* | 6 | 13 | -60 | 32 | 12
CC(C)c1ccc(NC(=O)Nc2nc(C(N)COCc3ccccc3)cs2)cc1 (centres undefined) | 26 | -13 | x | 110* | 93* | -5
C[C@@H]1COC(=O)[C@H](Cc2ccc(F)cc2)CC/C=C/C[C@@H](CC(=O)N[C@@H](CO)Cc2ccccc2)C(=O)N1 | 13 | -1 | -3 | -4 | 5 | 20
Cc1ccccc1C(=O)NCC(=O)N1CCN(C/C=C/c2ccccc2)CC1 | 6 | 6 | 8 | 11 | -13 | 8
Cc1ccc(CN2CCN(/N=C/C=C/c3ccccc3[N+](=O)[O-])CC2)cc1 | -15 | 5 | 1 | 17 | 13 | 4
Cc1ccc(S(=O)(=O)N2CCCCC2)cc1NC(=O)CNc1ccccc1N1CCCC1=O | 4 | 8 | 42* | 13 | -3 | -7
CCN1CCN(CCNC(=O)c2ccc(/C=C3/Sc4ccccc4N(Cc4ccccc4C)C3=O)cc2)CC1 | 19 | 43 | -6 | 87* | -8 | -77*
Cc1sc(N2C(=O)C3C4C=CC(C4)C3C2=O)c(C#N)c1C (centres undefined) | 12 | 1 | -27 | -1 | 15 | 5
COc1ccc(N(CC(=O)N2CCN(c3ccccc3F)CC2)S(=O)(=O)c2ccc(C)cc2)cc1 | 12 | -22 | -22 | 7 | 14 | -13
COc1cc(C(=O)N/N=c2/sc3ccccc3n2C)cc(OC)c1OC | 9 | -5 | -7 | 9 | 15 | -3
CCCn1nc([N+](=O)[O-])c(C(C#N)c2nc3ccccc3o2)c(Cl)c1=O (centres undefined) | -6 | 13 | 3 | 19 | 20 | 6
CCNC(=O)C[C@@H]1CC[C@H]2[C@@H](COC[C@H](O)CN2C(=O)C2CC2)O1 | 11 | x | x | x | x | x
COc1ccc(-c2csc(NC(=O)c3ccccc3NS(=O)(=O)c3ccc(C)cc3)n2)cc1 | 1 | 57* | 5 | 55* | 42 | -52*
SMILES | HIF-2a inh | CF NFkB block | EBV LMP1 NFkB | Peg3 promoter | Shn3 inh set2 | KKLEB tox
COCCn1c(SCC(=O)/C=C2\N(C)c3ccccc3C2(C)C)nnc1-c1ccncc1 | 15 | 3 | 2 | 14 | 89* | -7
CCN(C(=O)c1ccc(C(C)(C)C)cc1)c1nnc(Cn2nnc3ccccc32)s1 | 29 | 4 | 2 | 25 | 93* | -11
CN(Cc1ccc(F)cc1)C(=O)c1ccc(NC(=O)CC2SC(N3CCCC3)=NC2=O)cc1 (centres undefined) | 8 | -1 | 7 | 4 | -17 | 5
O=C(CCN1C(=O)NC2(CCCC2)C1=O)Nc1ccc(Sc2ccc(Br)cc2)cc1 | -10 | -3 | 11 | 18 | 1 | -10
C=C[C@@H]1c2cc(C)ccc2N(S(=O)(=O)c2ccc(C)cc2)[C@H](c2ccc(OC(C)=O)cc2)C1(C#N)C#N | 13 | 18 | -9 | 4 | 49 | -8
COc1cc(C2Oc3ccccc3C=C2[N+](=O)[O-])cc(OC)c1OC (centres undefined) | 32 | -29 | x | 52* | 3 | -14
C=CCNCC(=O)N1N=C(c2ccc3ccccc3c2)CC1c1ccc(OC)cc1 (centres undefined) | -34 | 16 | 5 | 66* | 40 | -12
COc1ccc(OC)c(CCNC(=O)CCn2nc(C)c3c(C)n(-c4ccccc4)nc3c2=O)c1 | 16 | 7 | 55* | 4 | 3 | -6
O=c1cc(-c2ccc(O)c(O)c2)oc2ccc3ccccc3c12 | 6 | -92 | 52* | 20 | 78 | -32
Cc1ccc(-c2cc3nc(C)cc(N4CCN(C(=O)c5ccoc5)CC4)n3n2)cc1 | -40 | -5 | 8 | -24 | 2 | 5
CCCCN(CC)CCNC(=O)c1cc2c(-c3ccc(Cl)cc3)nn(C)c2s1 | 31 | -5 | -32 | 103* | -14 | -2
CC1=C(OC(=O)c2ccccc2)C(C)(C)C(c2ccc(Br)cc2)OC1=O (centres undefined) | 6 | 3 | -8 | 20 | -18 | -6
Cc1ccc(S(=O)(=O)N2CCN(C(=O)c3ccccc3)CC2)c(C)c1NS(C)(=O)=O | 14 | -7 | -2 | 9 | 5 | 6
CNc1nc(N/N=C/c2cc3c(cc2[N+](=O)[O-])OCO3)nc(Nc2ccccc2)n1 | -28 | 2 | -9 | 86* | 5 | -4
O=C(N/N=C/c1ccc[nH]1)c1ccc(O)cc1 | -22 | 4 | 0 | -33 | -8 | 11
CN(C)S(=O)(=O)c1cccc(NC(=O)COc2ccccc2C(=O)Nc2ccccc2)c1 | -2 | -9 | 5 | 47 | 67 | 12
CCCN(CCC)C(=O)CC(c1ccccc1)c1ccco1 (centres undefined) | 11 | -12 | 12 | 11 | x | -8
O=C(Nc1ccc(Br)c(C(F)(F)F)c1)c1ccc(C(F)(F)F)cc1 | -274 | 65* | x | -48 | -13 | -69*
O=C(Nc1ccc(Oc2cccnc2)cc1)c1ccc([N+](=O)[O-])cc1 | -38 | -16 | 7 | -24 | 17 | -5
CN(Cc1ccccc1)C1=CC(=[N+]2CCCC2)CC(C)(C)C1 | 7 | -6 | 15 | 24 | 88* | 0
CN1N=C(C(C)(C)C)CSC1=Nc1ccccc1 | -3 | 12 | 3 | -14 | -2 | -6
